Holding throughout (assay): log2 fold change, soluble protein after heating vs DMSO (PISA); higher = thermal stabilisation; K562 cells, 10 uM, 30 min; active = over 0.2 and 3.5 SD of the protein, either way, in both replicates (recomputed)
Compound in assay [1]: C#Cc1cccc(Nc2ncnc3cc(OCCOC)c(OCCOC)cc23)c1 [erlotinib]
In a few lines:
(§1)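 Quantification of soluble protein used TMTpro 16plex LC-MS/MS, with channel sums equalised. Samples were the supernatant after 21,000xg for 90 min of pooled aliquots from K562 cells (2×10^6 cells/mL) treated with 10 μM compound for 30 min, heated for 3 min over 48°C-58°C, and extracted in PBS with 0.5% NP-40 at 4°C. Values, from duplicates, describe thermal stability against control samples on a log2 fold-change scale.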

Compound in assay [2]: C1=CC(=C(C=C1Cl)C2=NC3=NC=CN=C3C(=N2)NC4=CC=NC=C4)F
In a few lines:
as §1

Compound in assay [3]: C1=CC(=CC=C1C2=NC3=C(N2)C=C(C=C3)C(=O)N)OC4=CC=C(C=C4)Cl
In a few lines:
as §1

Compound in assay [4]: C1=CC=C(C=C1)C2=NC(=C(N2)C3=CC=NC=C3)C4=CC(=C(C=C4)Cl)O
In a few lines:
as §1

Compound in assay [5]: C1CCN(C1)C(=O)NC2=CC=CC(=C2)NC3=NC=C(C(=N3)NCCC4=CN=CN4)Br
In a few lines: as §1

Compound in assay [6]: C1CN(CCC1(CC2=CC=C(C=C2)Cl)N)C3=NC=NC4=C3C=CN4
In a few lines:
as §1

Compound in assay [7]: C1COCCN1CCN2C3=CC=CC=C3N=C2NC(=O)C4=CC(=CC=C4)[N+](=O)[O-] [IRAK-1-4 Inhibitor I]
In a few lines:
as §1

Compound in assay [8]: CC(C)(C)Cn1c(N)nc2ccc(-c3[nH]c(C(C)(C)C)nc3-c3ccc(F)cc3)nc21 [ralimetinib]
In a few lines: as §1

Compound in assay [9]: CC(C)(O)CC(=O)NCCn1ccc2ncnc(Nc3ccc(Oc4cccc(C(F)(F)F)c4)c(Cl)c3)c21
In a few lines: as §1

Compound in assay [10]: CC(C)C1=C2N=C(C=C(N2N=C1)NCC3=CC=CC=C3)NCCCCCCN
In a few lines:
as §1

Compound in assay [11]: CC(C)C[C@@H](C=O)NC(=O)[C@H](CC(C)C)NC(=O)[C@H](CC(C)C)NC(=O)OCc1ccccc1
In a few lines: as §1

Compound in assay [12]: CC(C)N(C[C@H]1O[C@@H](n2cnc3c(N)ncnc32)[C@H](O)[C@@H]1O)[C@H]1C[C@@H](CCc2nc3cc(C(C)(C)C)ccc3[nH]2)C1 [pinometostat]
In a few lines:
as §1

Compound in assay [13]: CC1=C(C(CC(=O)N1)C2=CC=C(C=C2)C(F)(F)F)C(=O)NC3=C(C=C4C(=C3)C=NN4)F
In a few lines: as §1

Compound in assay [14]: CC1=C(C2=C(C=C1)C(=O)C3=CC=CC=C3N2CCCN)C
In a few lines:
as §1

Compound in assay [15]: C1=CC2=NC=CN=C2C=C1/C=C/3\C(=O)NC(=O)S3
In a few lines:
as §1

Compound in assay [16]: C=CC(=O)N1CCC[C@@H](n2nc(-c3ccc(Oc4ccccc4)cc3)c3c(N)ncnc32)C1 [ibrutinib]
In a few lines: as §1

Compound in assay [17]: C/C(=N\NC(=O)C1=CC(=CC=C1)S(=O)(=O)N2CCOCC2)/C3=C(C=CC(=C3)Cl)O
In a few lines:
as §1

Compound in assay [18]: C1=CC2=C(C=CC(=C2)/C=C\3/C(=O)NC(=NCC4=CC=CS4)S3)N=C1
In a few lines:
as §1

Compound in assay [19]: C1=CC=C2C(=C1)C3=NNC4=CC=CC(=C43)C2=O
In a few lines: as §1

Compound in assay [20]: CC(=O)c1cnc2ccc(-c3cc(Cl)c(O)c(Cl)c3)nc2c1N[C@H]1CC[C@H](CN(C)C)CC1
In a few lines: as §1

Of roughly 7,900 targets only a part is listed; those with a hit were picked by preference. About 0.6% of all pairs of compound and target were hits. A number with no mark means an inactive call.

Sequence of UniProt Q9BWG4 (Q9BWG4 whole entry, looked up): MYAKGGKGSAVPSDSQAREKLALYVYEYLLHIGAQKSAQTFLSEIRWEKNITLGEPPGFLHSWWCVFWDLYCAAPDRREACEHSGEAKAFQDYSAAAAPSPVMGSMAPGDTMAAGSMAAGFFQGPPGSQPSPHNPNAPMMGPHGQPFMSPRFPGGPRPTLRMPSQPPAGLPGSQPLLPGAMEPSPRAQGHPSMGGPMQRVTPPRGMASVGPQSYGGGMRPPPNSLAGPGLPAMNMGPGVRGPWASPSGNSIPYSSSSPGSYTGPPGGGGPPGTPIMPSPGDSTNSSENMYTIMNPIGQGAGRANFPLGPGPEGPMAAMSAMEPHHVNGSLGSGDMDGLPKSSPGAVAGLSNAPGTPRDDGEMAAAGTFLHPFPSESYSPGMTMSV
Sequence of UniProt O94901 (O94901 whole entry, looked up): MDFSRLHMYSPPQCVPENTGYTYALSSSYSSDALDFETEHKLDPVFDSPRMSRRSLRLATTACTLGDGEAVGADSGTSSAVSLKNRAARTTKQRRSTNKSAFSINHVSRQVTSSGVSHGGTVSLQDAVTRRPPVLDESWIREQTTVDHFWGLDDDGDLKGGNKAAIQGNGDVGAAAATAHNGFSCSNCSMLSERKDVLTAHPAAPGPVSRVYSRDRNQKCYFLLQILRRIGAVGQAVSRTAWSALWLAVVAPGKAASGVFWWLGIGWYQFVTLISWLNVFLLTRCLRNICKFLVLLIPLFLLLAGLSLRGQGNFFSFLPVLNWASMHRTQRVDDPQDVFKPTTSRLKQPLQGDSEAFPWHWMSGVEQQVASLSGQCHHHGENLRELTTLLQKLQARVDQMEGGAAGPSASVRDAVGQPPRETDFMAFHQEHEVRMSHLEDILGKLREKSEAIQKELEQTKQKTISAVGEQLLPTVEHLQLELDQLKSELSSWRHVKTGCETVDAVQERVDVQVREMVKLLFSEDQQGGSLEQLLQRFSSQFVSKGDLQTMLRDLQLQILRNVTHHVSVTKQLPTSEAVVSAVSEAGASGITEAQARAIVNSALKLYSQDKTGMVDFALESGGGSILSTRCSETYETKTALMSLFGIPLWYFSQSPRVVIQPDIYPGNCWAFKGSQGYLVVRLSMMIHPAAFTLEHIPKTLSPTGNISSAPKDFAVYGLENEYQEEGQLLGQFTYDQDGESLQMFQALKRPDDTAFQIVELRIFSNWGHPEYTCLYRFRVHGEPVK
Sequence of UniProt Q9BYN0 (Q9BYN0 whole entry, looked up): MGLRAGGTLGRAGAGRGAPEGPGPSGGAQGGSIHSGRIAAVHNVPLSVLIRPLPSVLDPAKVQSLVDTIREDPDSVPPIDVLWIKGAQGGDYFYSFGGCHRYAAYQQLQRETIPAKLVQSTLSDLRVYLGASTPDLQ
Sequence of UniProt O95359 (O95359 whole entry, looked up): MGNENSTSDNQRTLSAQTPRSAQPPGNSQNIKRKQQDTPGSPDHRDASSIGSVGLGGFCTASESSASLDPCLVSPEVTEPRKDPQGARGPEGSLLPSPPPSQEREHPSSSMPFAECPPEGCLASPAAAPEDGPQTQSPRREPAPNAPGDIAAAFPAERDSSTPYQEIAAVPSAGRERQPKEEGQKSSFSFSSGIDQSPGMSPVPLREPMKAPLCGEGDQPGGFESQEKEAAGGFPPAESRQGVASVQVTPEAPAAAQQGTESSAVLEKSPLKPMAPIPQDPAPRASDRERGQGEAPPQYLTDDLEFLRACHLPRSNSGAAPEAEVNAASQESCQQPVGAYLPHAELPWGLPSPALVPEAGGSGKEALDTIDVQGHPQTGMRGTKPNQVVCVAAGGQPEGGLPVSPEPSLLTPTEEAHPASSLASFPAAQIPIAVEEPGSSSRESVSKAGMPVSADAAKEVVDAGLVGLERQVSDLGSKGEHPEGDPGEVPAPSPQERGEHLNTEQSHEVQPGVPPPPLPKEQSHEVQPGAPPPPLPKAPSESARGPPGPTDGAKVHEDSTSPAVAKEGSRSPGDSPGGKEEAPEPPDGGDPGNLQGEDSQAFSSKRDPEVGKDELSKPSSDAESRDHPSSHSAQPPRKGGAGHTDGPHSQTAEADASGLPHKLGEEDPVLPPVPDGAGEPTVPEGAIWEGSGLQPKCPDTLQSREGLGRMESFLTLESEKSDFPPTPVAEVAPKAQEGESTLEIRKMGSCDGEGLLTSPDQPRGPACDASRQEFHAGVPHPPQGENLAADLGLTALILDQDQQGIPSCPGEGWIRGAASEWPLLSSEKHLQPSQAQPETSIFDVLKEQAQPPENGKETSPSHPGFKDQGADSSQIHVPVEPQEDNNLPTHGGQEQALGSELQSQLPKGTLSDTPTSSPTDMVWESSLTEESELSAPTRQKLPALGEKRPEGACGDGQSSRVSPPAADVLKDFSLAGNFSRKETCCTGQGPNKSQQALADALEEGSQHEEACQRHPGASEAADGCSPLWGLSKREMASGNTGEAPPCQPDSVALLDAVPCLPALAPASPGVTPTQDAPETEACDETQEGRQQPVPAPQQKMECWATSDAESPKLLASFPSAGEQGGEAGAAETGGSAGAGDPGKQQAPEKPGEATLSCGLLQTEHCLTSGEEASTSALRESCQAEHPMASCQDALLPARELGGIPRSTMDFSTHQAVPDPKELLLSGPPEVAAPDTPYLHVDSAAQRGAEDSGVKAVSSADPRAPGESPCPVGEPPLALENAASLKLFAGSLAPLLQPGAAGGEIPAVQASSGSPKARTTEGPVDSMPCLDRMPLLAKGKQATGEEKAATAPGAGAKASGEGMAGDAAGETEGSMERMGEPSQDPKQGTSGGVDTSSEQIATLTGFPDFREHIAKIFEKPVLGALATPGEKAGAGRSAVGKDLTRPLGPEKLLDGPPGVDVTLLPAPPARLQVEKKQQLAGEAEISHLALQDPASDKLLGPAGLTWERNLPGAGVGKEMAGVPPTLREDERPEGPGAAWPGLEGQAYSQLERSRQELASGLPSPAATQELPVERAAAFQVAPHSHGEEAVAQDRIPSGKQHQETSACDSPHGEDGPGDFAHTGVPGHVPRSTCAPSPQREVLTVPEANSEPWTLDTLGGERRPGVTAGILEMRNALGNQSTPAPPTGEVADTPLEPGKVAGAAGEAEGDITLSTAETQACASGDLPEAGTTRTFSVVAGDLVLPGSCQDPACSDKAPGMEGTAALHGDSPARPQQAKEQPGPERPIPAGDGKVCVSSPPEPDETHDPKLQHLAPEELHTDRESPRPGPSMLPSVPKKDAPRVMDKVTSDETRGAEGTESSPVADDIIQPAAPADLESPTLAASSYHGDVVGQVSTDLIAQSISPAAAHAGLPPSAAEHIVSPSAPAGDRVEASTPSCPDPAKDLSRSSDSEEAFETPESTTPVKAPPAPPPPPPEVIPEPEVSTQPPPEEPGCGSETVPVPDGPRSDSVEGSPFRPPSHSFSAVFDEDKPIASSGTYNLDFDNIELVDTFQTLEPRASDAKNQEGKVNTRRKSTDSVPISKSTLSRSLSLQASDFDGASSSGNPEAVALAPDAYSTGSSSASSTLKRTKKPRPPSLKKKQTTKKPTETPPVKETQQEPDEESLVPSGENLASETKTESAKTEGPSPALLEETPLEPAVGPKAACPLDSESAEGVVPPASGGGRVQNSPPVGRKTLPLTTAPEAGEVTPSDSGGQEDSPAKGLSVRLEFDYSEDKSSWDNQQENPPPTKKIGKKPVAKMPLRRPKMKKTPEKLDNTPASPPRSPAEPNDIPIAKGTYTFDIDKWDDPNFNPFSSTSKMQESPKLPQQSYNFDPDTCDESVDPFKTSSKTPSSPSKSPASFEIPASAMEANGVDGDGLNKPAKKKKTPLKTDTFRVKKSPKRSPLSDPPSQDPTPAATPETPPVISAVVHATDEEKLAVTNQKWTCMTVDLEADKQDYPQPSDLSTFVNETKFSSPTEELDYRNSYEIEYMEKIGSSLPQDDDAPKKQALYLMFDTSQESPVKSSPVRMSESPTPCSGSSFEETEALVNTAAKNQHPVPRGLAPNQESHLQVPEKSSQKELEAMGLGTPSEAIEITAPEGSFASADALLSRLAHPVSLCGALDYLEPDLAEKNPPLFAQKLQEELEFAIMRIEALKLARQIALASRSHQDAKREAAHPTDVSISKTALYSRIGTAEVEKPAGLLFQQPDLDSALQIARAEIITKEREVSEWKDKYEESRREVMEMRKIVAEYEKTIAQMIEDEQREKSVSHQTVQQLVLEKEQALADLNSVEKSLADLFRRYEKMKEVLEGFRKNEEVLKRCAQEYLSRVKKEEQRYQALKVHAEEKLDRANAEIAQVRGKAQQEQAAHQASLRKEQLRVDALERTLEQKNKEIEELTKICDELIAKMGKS
Sequence of UniProt O60749 (O60749 whole entry, looked up): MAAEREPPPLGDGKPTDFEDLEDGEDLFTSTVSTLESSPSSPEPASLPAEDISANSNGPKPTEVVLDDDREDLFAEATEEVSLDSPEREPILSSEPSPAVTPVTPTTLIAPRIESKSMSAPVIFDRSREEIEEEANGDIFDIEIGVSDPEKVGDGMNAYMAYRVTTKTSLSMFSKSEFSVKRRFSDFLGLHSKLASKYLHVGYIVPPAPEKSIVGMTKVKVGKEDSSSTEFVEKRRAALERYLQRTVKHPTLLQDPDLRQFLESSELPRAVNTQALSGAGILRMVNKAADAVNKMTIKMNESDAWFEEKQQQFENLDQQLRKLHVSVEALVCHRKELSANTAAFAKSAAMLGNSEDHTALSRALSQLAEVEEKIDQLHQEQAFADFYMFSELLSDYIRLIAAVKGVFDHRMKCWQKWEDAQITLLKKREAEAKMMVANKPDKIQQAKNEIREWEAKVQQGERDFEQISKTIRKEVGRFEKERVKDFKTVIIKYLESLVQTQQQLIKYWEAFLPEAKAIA
Sequence of UniProt Q9H4I9 (Q9H4I9 whole entry, looked up): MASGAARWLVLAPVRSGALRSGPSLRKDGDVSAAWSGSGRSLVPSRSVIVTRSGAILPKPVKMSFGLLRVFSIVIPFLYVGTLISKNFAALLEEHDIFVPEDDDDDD

With TAOK2 (UniProt Q9UL54), the log2 fold change in [1] was -0.043; in [2], -0.019; in assay [3], 0.156; in assay [4], 0.029; in assay [5] it was -0.014; in assay [6], 0.029. For the same target, the log2 fold change in assay [7] is -0.132; in assay [8], 0.09; in assay [9] it was -0.041; in [10], 0.083; in [11], 0.001; in assay [12], 0.031. The log2 fold change in assay [13] is -0.044; in assay [14] it was 0.127.

As for SLC35B1 isoform 2 (UniProt P78383), the log2 fold change was -0.024 in assay [1]; -0.008 in [2]; 0.127 in [3]; 0.018 in assay [15]; 0.085 in assay [4]; -0.021 in assay [5]. For the same target, the log2 fold change was 0.271 in assay [6]; -0.067 in assay [7]; 0.09 in [16]; -0.184 in assay [8]; -0.217 in assay [9]; -0.04 in assay [10]. In addition, the log2 fold change in [11] was 0.038; in [12] it was 0.065; in [13], -0.086; in assay [14], 0.011.

Consider SRXN1 (UniProt Q9BYN0), for which the log2 fold change in [17] was 0.335; in [2], 0.097; in assay [18], 0.036; in assay [15], 0.031; in [4], 0.004; in [19] it was -0.017. For the same target, the log2 fold change in assay [5] was -0.021; in [6], 0.048; in assay [7], -0.291; in [16], -0.013; in assay [20] it was 0.12; in assay [8], -0.134. Moreover, the log2 fold change in assay [9] is -0.201; in [11] it was -0.024; in assay [12], 0.187; in assay [13] it was 0.045; in assay [14], -0.026.

As for SUN1 isoform 9 (UniProt O94901), the log2 fold change in assay [1] was 0.055; in assay [17], 0.037; in assay [2], -0.346 (active); in assay [3] it was 0.032; in [18], 0.066; in assay [4], -0.052. For the same target, the log2 fold change was 0.066 in assay [19]; 0.057 in [5]; 0.094 in assay [6]; -0.028 in assay [7]; -0.114 in [20]; 0.067 in assay [8]. Moreover, the log2 fold change is 0.115 in assay [9]; -0.149 in assay [10]; 0.042 in assay [11]; 0.128 in assay [12]; 0.127 in assay [13]; -0.05 in [14].

Consider SSBP4 (UniProt Q9BWG4), for which the log2 fold change is 0.08 in [1]; 0.076 in [17]; 0.043 in [3]; -0.054 in [18]; -0.056 in assay [15]; -0.052 in assay [4]. The log2 fold change in assay [19] was -0.099; in assay [5], 0.022; in assay [6], -0.024; in assay [7], 0.013; in assay [16], 0.001; in [20], -0.081. In addition, the log2 fold change in assay [8] is -0.131; in assay [10], 0.058; in [11] it was 0.011; in [12], 0.09; in [13] it was 0.013; in assay [14], 0.015.

For the target SNX2 isoform 2 (UniProt O60749), the log2 fold change in [17] was -0.244; in assay [2], 0.091; in [18] it was 0.402; in [15] it was -0.186; in assay [19], -0.033; in assay [7], 0.091. In addition, the log2 fold change in assay [16] was 0.151; in assay [20], -0.039; in assay [9] it was -0.377; in [12], -0.094.

As to SMDT1 (UniProt Q9H4I9), the log2 fold change was 0.012 in [17]; -0.032 in [2]; 0.044 in [18]; 0.067 in [15]; 0.044 in assay [19]; 0.01 in assay [5]. For the same target, the log2 fold change in assay [6] was 0.036; in [7], 0.039; in assay [16], 0.036; in assay [20], -0.026; in assay [9] it was -0.012; in assay [12], -0.043. Further, the log2 fold change in assay [14] was 0.027.

As for TACC2 (UniProt O95359), the log2 fold change was -0.219 in assay [1]; 0.008 in assay [17]; 0.06 in assay [3]; 0.005 in assay [18]; 0.075 in assay [15]; -0.128 in [4]. Besides, the log2 fold change in assay [19] was 0.014; in assay [5], 0.014; in [6], -0.026; in assay [16], -0.058; in assay [20], 0.054; in [8] it was 0.108. Moreover, the log2 fold change in [10] is -0.205; in assay [11], -0.007; in [13], 0.069; in assay [14] it was 0.058.

(Values after the supplement of paper PMC10849652.)
